rTrxR1 inhibitor – blocks rat thioredoxin reductase 1; Potency, µM (titrated, usually from 114 µM), inactives show top-dose activity change, negative = inhibition, actives largely listed as inhibitors; 390,000 tested, 1% active; O89049; recombinant rTrxR1, NADPH fluorescence consumption, selenite substrate; note: potency is the fitted concentration of half-maximal effect; nearly all actives have a fitted effect of over 65% in size
Target sequence (O89049 whole entry, looked up): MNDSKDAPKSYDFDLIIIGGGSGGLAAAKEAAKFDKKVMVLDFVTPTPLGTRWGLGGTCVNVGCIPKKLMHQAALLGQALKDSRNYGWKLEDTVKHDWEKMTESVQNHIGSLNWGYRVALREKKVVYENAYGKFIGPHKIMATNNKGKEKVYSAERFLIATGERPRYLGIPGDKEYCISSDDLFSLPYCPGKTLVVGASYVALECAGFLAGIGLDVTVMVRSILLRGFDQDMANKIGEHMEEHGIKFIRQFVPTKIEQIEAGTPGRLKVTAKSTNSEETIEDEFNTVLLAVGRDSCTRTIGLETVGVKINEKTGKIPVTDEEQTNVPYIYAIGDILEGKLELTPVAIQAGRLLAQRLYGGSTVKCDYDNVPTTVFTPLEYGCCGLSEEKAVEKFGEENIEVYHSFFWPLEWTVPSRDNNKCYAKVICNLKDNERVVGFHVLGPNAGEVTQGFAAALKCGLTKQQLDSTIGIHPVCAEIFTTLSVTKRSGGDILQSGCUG
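Rat TrxR1 (90 nM in the dispensed reagent) was pre-reduced with 400 uM NADPH for 5 min at room temperature, then incubated with compound for 15 min. After 400 uM selenite was added, NADPH fluorescence (Ex 340/Em 450 nm) was followed for 8 min.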
GCN5L2 inh – blocks human GCN5L2 histone acetyltransferase; Potency, µM (titrated, usually from 58.9 µM), without a hit: at the top dose activity change, negative = inhibition, most hits filed as inhibitors; 390,000 tested, 0.21% active; GCN5L2 HAT assay, ThioGlo1 CoA-SH fluorescence; AID 504327; note: potency is the fitted concentration of half-maximal effect
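qHTS, 1536-well. 20nM enzyme, pH 7.5 HEPES/EDTA/Tween-20 buffer; 15 min compound preinc., RT. Start: 75uM H3(1-25), 70uM AcCoA, 50uM ThioGlo1. Read Ex340/Em540 at t=0 (autofluorescence flag) and t=20 min.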
Pin1 inhibitor – human Pin1 inhibition. Q13526. Pin1 FP peptide displacement, HiFluor488, 10 min. Potency, µM (titrated, usually from 115 µM), for inactives: top-dose activity, negative = inhibition, hits mostly inhibitors. 390,000 tested, 0.009% active. AID 504891; active = well fitted inhibition curve with a large enough effect in the polarisation, with a control signal flat, not every such curve was filed as active; inconclusive = small, poorly fitted or top-dose-only effect, or effect the other way, or a change in a side signal; inactive = no such curve, though single readings can be large or run the other way; the % refers to the polarisation; note: potency is the fitted concentration of half-maximal effect
Target sequence (Q13526 whole entry, looked up): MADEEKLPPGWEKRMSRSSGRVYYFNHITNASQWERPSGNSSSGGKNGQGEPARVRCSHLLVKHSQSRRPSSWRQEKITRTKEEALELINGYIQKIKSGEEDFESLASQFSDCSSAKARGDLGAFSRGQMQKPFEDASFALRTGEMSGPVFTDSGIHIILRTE
GALK inh – blocks human galactokinase activity; P51570; Purified GALK, Kinase-Glo residual ATP luminescence; Potency, µM (series often up to 57.5 µM), for the others: at the top dose activity change, negative = inhibition, actives largely listed as inhibitors; 270,000 tested, 0.007% active; AID 1868; note: potency is the fitted concentration of half-maximal effect
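Kinase-Glo Plus luminescence measured ATP left after a 1 h room-temperature reaction. The reaction used 5 nM GALK, 100 uM galactose and 35 uM ATP at pH 8.0 (20 mM HEPES, 5 mM MgCl2, 60 mM NaCl, 1 mM DTT, 0.01% BSA).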
Giardia kill – kills Giardia lamblia | Giardia lamblia trophozoite viability | activity change, % at 7.66 µM, hits read low | 340,000 tested, 0.15% active; in the data active = activity change below about -80%; inconclusive = between about -30% and that limit;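 note: parasites exposed to compound for two days anaerobically before the ATP read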
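Trophozoite viability was measured as ATP-dependent luminescence, read 15-30 min after reagent addition. Before that, parasites at 100 cells/well were exposed to compounds for 48 h, anaerobically, at 37 deg C.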
TrxR1 substrate – rat thioredoxin reductase 1 substrate activity; O89049; purified TrxR1 substrate turnover, NADPH consumption readout; Potency, µM (titrated, usually from 114 µM), inactives show at the highest dose activity change, negative = substrate turnover; 390,000 tested, 0.01% active; note: potency is the fitted concentration of half-maximal effect; nearly all actives have a fitted effect of over 50% in size
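Rat TrxR1, dispensed at 90 nM, was prereduced with 400 uM NADPH (final) for 5 min at ~22 deg C, then incubated with compound 15 min before 400 uM selenite. A first-read NADPH fluorescence drop versus no-compound background flagged substrates.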
* hit, by the source's call; ? = inconclusive; . = not tested or not shown; ! = not confirmed by another sample; [ ] = dose if it differs, or a comment. Only some compounds are listed: those with a hit (about 1.3% of all), similar ones and a draw of the others. Unless noted, calls come from the whole dose curve; as a rule, active = well fitted curve in the direction sought with a large enough effect; inconclusive = small, poorly fitted or top-dose-only effect, or another doubt; inactive = no such curve, though single readings can be large; an effect the other way counts as inactive or inconclusive. % is set by controls: 0 for no effect and ±100 for the full control effect.

SMILES | rTrxR1 inhibitor | GCN5L2 inh | Pin1 inhibitor | GALK inh | Giardia kill | TrxR1 substrate
Nc1cc(N)cc(N)c1 | 40µM* | . | . | . | . | 25µM*
O=C(NCCc1ccc(Cl)cc1)c1nnc(Cc2ccc(F)cc2)o1 | -2% | -13% | -6% | . | . | -5%
CCCCN(CCCC)c1ccc(C=Nc2ccc(/C=C/c3ccnc4ccccc34)cc2)cc1C | -12% | . | . | . | . | -12%
CCN1CCN(c2cccc(Nc3nn4c(=O)c5ccccc5nc4s3)c2)CC1 | . | . | 8% | . | . | .
O=C(NC(=S)Nc1cccc2cc(O)ccc12)c1ccco1 | 79µM* | 1% | 10% | -7% | 5 | -11%
N#Cc1nc(Nc2cccc(Br)c2)nc(NC2CCCC2)n1 | . | . | 69% | . | . | .
CCCC[C@]12Cc3cc(C#N)ccc3C(O1)c1c(cc(C)n(-c3ccccc3)c1=O)O2 | . | -4%[12.7 µM] | . | . | . | .
Cc1[nH]c2ccccc2c1C(c1ccccn1)N1CCC(C(N)=O)CC1 (stereo not given) | 1.6µM* | -4% | -8% | 2% | 4 | 5%
COC(=O)/C(=C/c1c[nH]c2ccccc12)[N+](=O)[O-] | 13µM* | 0% | -1% | -1% | 4 | 6%
O=C1NC(=O)C(c2ccccc2[N+](=O)[O-])=C1Nc1ccc(O)c(Cl)c1 | 2.7µM*! | ? | -3% | . | 7 | -3%[57.1 µM]
COc1ccc(C2c3c(n(CCc4ccccc4)cnc3=N)Oc3ccc4ccccc4c32)cc1OC (stereo not given) | . | . | 4% | . | . | .
CCCn1nc2cc(C(=O)NC3CCCc4ccccc43)ccc2c1OCC (stereo not given) | 19%[57.1 µM] | 10µM* | -10% | -4% | 11 | 48%[57.1 µM]
COc1ccc(C2c3c(N)nc(CCCc4ccccc4)nc3Oc3ccc4ccccc4c32)cc1OC (stereo not given) | . | . | 20% | . | . | .
Cc1ccc(N(NC(=O)C(O)(c2ccccc2)c2ccccc2)C(=O)CCl)cc1 | 7.1µM* | -5% | -5% | 1% | -15 | 0%
COC(=O)c1ccc(Cn2c(=O)cc(C(F)(F)F)c3c(C)nn(C)c32)cc1 | 28%[57.1 µM] | 0% | -3% | . | . | 6%[57.1 µM]
COc1ccc(C2(C(=O)c3ccccc3)C(=O)c3ccccc3C2=O)cc1 | 2.2µM* | -5% | 1% | 4% | -24 | 3%
Brc1ccc(C2Nc3cccc4cccc(c34)N2)cc1 | ? | . | 2% | . | -8 | -9%
O=c1cc(-c2ccccc2)oc2ccccc12 | 6% | -1% | 1% | . | -25 | 5%
Cc1nnnn1/C(=C\c1ccccc1)C(=O)OCC(=O)NC1CCCCC1 | ? | -5% | -6% | . | 10 | -3%
O=C(c1ccco1)N1CCN(C(=O)N2CCCCC2)CC1 | 22%[57.1 µM] | -8% | 0% | 10% | 17 | -8%[57.1 µM]
Cc1cccc(Nc2n[nH]c(=S)s2)c1C | ? | 22µM* | -1% | -1% | -1 | 2%
COc1cc2c(NC3CCN(C)CC3)nc(N3CCCCC3)nc2cc1OCCCN(C)C | -21% | . | . | . | . | 90%
CC1CCCC(C)N1C(=O)COC(=O)/C=C/c1ccco1 (stereo not given) | 50µM* | -5% | -7% | . | -7 | 3%
CC(=O)N1CCc2cc(S(=O)(=O)CCC(=O)Nc3ccc(C)cc3Br)ccc21 | -12% | 3% | 2% | . | . | -5%
O=C1/C(=C/c2ccccn2)COc2ccccc21 | 22µM* | -4% | 2% | 0% | 5 | -14%[57.1 µM]
SMILES | rTrxR1 inhibitor | GCN5L2 inh | Pin1 inhibitor | GALK inh | Giardia kill | TrxR1 substrate
Cc1cccc(NC(=O)c2ccc(S(=O)(=O)NCc3ccco3)cc2)n1 | 21% | -9% | 8% | . | -29 | 11%
Cc1ccc(CN(C)C(=O)c2ccccc2Oc2ccccc2)o1 | 11µM* | -7% | 0% | -1% | -5 | 7%
CCOc1ccc2[nH]c(=O)c(CN(Cc3ccco3)Cc3nnnn3Cc3ccccc3)cc2c1 | 14µM* | ? | 2% | 0% | 2 | 23%
O=C(O)c1cccc(Nc2cc(Cl)c3nonc3c2[N+](=O)[O-])c1 | 1.4µM* | -9% | 0% | 0% | -22 | -17%
O=C(NCc1ccc(Cl)cc1)c1cccc(NC2=NC3CS(=O)(=O)CC3S2)c1 (stereo not given) | -4%[57.1 µM] | 28µM* | 0% | . | -16 | -3%[57.1 µM]
O=C(CN(C1CCCCC1)S(=O)(=O)c1ccccc1)NCC1CCCO1 (stereo not given) | 17%[57.1 µM] | -5% | 2% | 15% | -5 | 7%[57.1 µM]
C=C1CCC2C(C)(C)[C@H](O)CC[C@@]2(C)[C@@H]1COc1cc(=O)oc2ccccc12 (stereo not given in full) | -8% | -8% | ? | . | -9 | -13%
CC(=O)OCC1OC(Oc2cc(OC(C)=O)c3c(=O)cc(-c4ccc(OC(C)=O)cc4)oc3c2)[C@@H](OC(C)=O)C(OC(C)=O)C1OC(C)=O (stereo not given in full) | . | -20% | . | . | . | .
COc1cc(C2Nc3cccc4cccc(c34)N2)ccc1OC(C)=O | 10µM* | -19% | ? | 1% | -2 | 1%
O=C1CCCC2=C1C1(CCOCC1)N=C(Nc1nc3ccccc3o1)N2 | . | . | -20% | . | . | .
NC(=O)OC[C@H](O)COc1ccc(Cl)cc1 | . | 14µM* | . | . | . | .
O=C1CCCC2(O)C1C(c1cccc(Br)c1)NC(=O)N2Cc1ccccc1 (stereo not given) | 16µM* | 0% | 0% | 1% | -7 | 11%
Cc1ccc(/C=C/C(=O)Nc2nn[nH]n2)o1 | 50µM* | -13% | ? | 0% | 9 | -19%
O=[N+]([O-])c1ccc2c(c1)S(=O)(=O)C=C2 | 2.1µM* | ? | . | . | . | 19%[57.1 µM]
COc1ccc(C(=O)N(Cc2ccccc2)Cc2cccs2)c(O)c1 | . | . | -7% | . | . | .

Bioassay records as filed in PubChem.
